# Assay results published in PubChem BioAssay AID2094 (Broad Institute, 2009).
# The campaign covered roughly 300,000 compounds. About 1,200 (0.4%) were called active. The sample as a whole holds a higher share of actives than the screen did. Unmarked numbers belong to inactive results. Cut-off read from the data, not from the text of the source: active = activity change below about -75% (passing the limit was not always enough); inconclusive = no clear call, values can overlap the other calls.
# Test: Vibrio harveyi AI-2 quorum sensing modulators, primary screen, JMH597 strain, luminescence/OD600 ratio (AID 2094);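 note: luminescence divided by OD600 gain over 9 h not by final OD600 alone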
# Conditions: Vibrio harveyi JMH597 AI-2 luminescence/OD600 ratio, 9 h; at 7.5 µM; stronger effect = lower value; 0 = neutral-control median; strain lacks LuxN and CqsS sensors
row,SMILES,activity change
1,CC(=O)NC(CC(=O)Nc1cccc(S(=O)(=O)N2CCCC2)c1)c1ccccc1 (stereo not given),3.39%
2,Cc1cccc(C(=O)OCC(=O)Nc2ccc(F)cc2)c1,-25.5%
3,Cc1cccc(CCNS(=O)(=O)c2ccc3c(c2)NC(=O)CO3)c1,-59.5%
4,COc1ccc(/C=C(\C#N)C(=O)OCC(=O)N(C)C2CCS(=O)(=O)C2)cc1 (stereo not given),22.6%
5,O=C(Nc1ccccc1Cl)/C(Cl)=C(\Cl)S(=O)c1ccccc1 (stereo not given),-84.8% (active)
6,O=C(CC1SC(=Nc2ccccc2)N(Cc2ccccn2)C1=O)Nc1cccc(Cl)c1 (stereo not given),3.68%
7,C/C=C/C(=O)OCc1csc(CC(=O)Nc2ccccc2C)n1,48.5%
8,CCCCCc1ccc(-c2ccc(OCC)cc2)nc1,-0.256%
9,COc1cc(C(=O)OCC(=O)NC(C)CCc2ccccc2)cc(OC)c1OC (stereo not given),17.1%
10,O=S(=O)(Nc1ccccn1)c1ccc(Oc2ccccc2)cc1,21.1%
11,O=C(NNC(=S)Nc1ccc(F)cc1)[C@H]1C[C@@H]1c1ccccc1,-11.8%
12,Cc1cccnc1CC(C)NC(=O)c1cc(COc2cncc(Cl)c2)on1 (stereo not given),10.5%
13,Cc1cccc(OCCC(=O)Nc2ccccc2C(N)=O)c1,11.3%
14,O=C(COc1ncnc2ccccc12)NC(=O)NCc1ccccc1,-86.9% (active)
15,CC(=O)Nc1ccc(NC(=O)COc2ncnc3ccccc23)cc1,-8.91%
16,COc1cccc(NC(=O)NCc2ccc(F)cc2)c1,-88.7% (active)
17,COc1ccc(C(=O)NC(=S)NNC(=O)c2c(-c3ccccc3)noc2C)cc1,26.1%
18,CCCc1ccc(OCCNC(=O)c2ccccc2Br)cc1,28.5%
19,O=C(Nc1ccc(Oc2ccccc2)cc1)c1ccco1,-96.6% (active)
20,CCCNC(=O)c1ccc(N2CCC3(CC2)CC(c2cccc(Br)c2)=NO3)c(NC(=O)c2ccco2)c1,20.3%

row,SMILES,activity change
1,COCC(=O)N1CCCC(C(=O)c2ccc(C(F)(F)F)cc2)C1 (stereo not given),13.4%
2,Cc1ccsc1C(=O)OCC(=O)c1cc2ccccc2o1,-88.1% (active)
3,COc1ccc(C(=O)NNC(=S)NC(=O)c2ccccc2[N+](=O)[O-])cc1,34.4%
4,O=C1C2CCCN2C(=O)N1CCCCN1CCN(c2cccc(C(F)(F)F)c2)CC1 (stereo not given),12.2%
5,COc1ccccc1/C=C/C=N/n1c(-c2ccc(Cl)cc2Cl)n[nH]c1=S,-0.967%
6,Cc1cc(CN(C)C(=O)c2cc(COc3ccc(C)c(C)c3)on2)n[nH]1,-90.7% (active)
7,CC(=O)N(CC(O)CO)c1c(I)c(C(=O)NCC(O)CO)c(I)c(C(=O)NCC(O)CO)c1I (stereo not given),14.8%
8,CCN(C(=O)COC(=O)C1CCN(S(=O)(=O)c2ccc(C)c(C)c2)CC1)C1CCS(=O)(=O)C1 (stereo not given),-3.07%
9,CCOc1ccc(NC(=O)CC(Cc2ccc(Cl)cc2)C(=O)O)cc1 (stereo not given),-20.6%
10,CSCCC(NC(=O)c1ccco1)C(=O)Nc1cc(C)ccn1 (stereo not given),30%
11,CCN(CC)C(=O)CN(c1cccc(OC)c1)S(=O)(=O)c1ccc(C)cc1,9.13%
12,O=C(O)c1c(NC(=O)N2CCCC2)sc2c1CCCC2,6.56%
13,COc1ccc(/C(N)=N/OC(=O)CCCc2ccccc2)cc1,749%
14,CC(=O)Oc1ccc2c(=O)oc(-c3ccc([N+](=O)[O-])cc3)nc2c1,9.78%
15,CN(C)S(=O)(=O)c1ccc(NC(=O)N2CCOCC2)cc1,11.7%
16,COc1cccc(NC(=O)COc2cc(C)cc3oc(=O)cc(C)c23)c1,15.1%
17,C/C(=N\NC(=O)c1ccc(C)cc1)C1C(=O)c2ccccc2C1=O,17%
18,COC(=O)c1ccc(SCc2ccccc2)nc1,-80.3% (active)
19,O=S(=O)(c1ccc(Cl)cc1)N1CCCN(c2ccc(C(F)(F)F)cn2)CC1,6.59%
20,CCC(C)N(C(=O)COC(=O)C1C(C(=O)OC)=C(C)NC(C)=C1C(=O)OC)C1CCS(=O)(=O)C1 (stereo not given),18.1%

row,SMILES,activity change
1,Cc1csc(=O)n1CC(=O)OCC(=O)N(CC(C)C)c1c(N)n(Cc2ccccc2)c(=O)[nH]c1=O,6.79%
2,O=C(/C=C/c1ccco1)Nc1ccc(Oc2ccccc2)cc1,-83.2% (active)
3,O=C(Cn1nc(C(=O)O)c2ccccc2c1=O)Nc1ccc(F)cc1,18.2%
4,COc1ccc(-c2cc(C(=O)N(C)CC(=O)Nc3ccccc3Cl)c3ccccc3n2)cc1OC,20%
5,CSc1nsc(NC(=O)Nc2ccccc2)n1,37.1%
6,CN(C)S(=O)(=O)c1ccc(Oc2ccc(S(=O)(=O)N(C)C)cc2)cc1,-86.2% (active)
7,O=C(Cc1cccs1)Nc1ccc([N+](=O)[O-])cc1,10.5%
8,Cc1ccccc1C(=O)NC(=S)Nc1ccc(N2CCN(C(=O)c3ccccc3)CC2)cc1,13.3%
9,O=C(c1cc(COc2cccc(C(F)(F)F)c2)on1)N1CCSCC1,-30.7%
10,N/C(=N\OC(=O)CCc1ccccc1)c1cccnc1,-85.7% (active)
11,CC(C)(C)c1ccc(OC2=CS(=O)(=O)c3ccccc32)cc1,-84.2% (active)
12,O=C(NC(=O)N1CCSCC1)c1c(Cl)cccc1Cl,19.3%
13,O=C(/C=C/Sc1ncn[nH]1)c1ccc(Cl)cc1,-91.7% (active)
14,CCOc1ccc(-n2c(SCC(=O)Nc3ccc(OC)cc3)nc3sc4c(c3c2=O)CCN(C)C4)cc1,20.9%
15,Cc1nn(CC(=O)Nc2ccc(F)cc2)c(=O)c2ccccc12,-95.2% (active)
16,Cc1nnc(N/N=C/c2ccccn2)[nH]c1=O,-29.7%
17,COC(=O)CSc1snnc1-c1ccc(Cl)c(Cl)c1,9.65%
18,O=C(CSc1ncn[nH]1)N/N=C/c1ccc(F)cc1,-5.64%
19,Nc1c(-c2ccccc2)nnn1Cc1ccccc1,-76.6% (active)
20,CCNc1nc(NC(C)C)nc(OCCOC(=O)c2ccccc2)n1,23.7%
